# Experimental data as given in PubChem BioAssay (NCI).
# The panel holds about 83,000 compounds, 20% with a hit somewhere; the sample as a whole holds those more often.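 For each line, cells grew in 96-well plates with the test compound present at a single concentration for 48 hours.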 Activity calls are given as the source filed them.
# Tested on: SK-OV-3 ovarian
# Experiment: NCI-60 one-dose screen, 48 h (100 = growth as untreated, 0 = no growth, -100 = all killed)
# Conditions: 10 µM unless noted
# Description: Growth inhibition of the SK-OV-3 human tumor cell line is measured as a screen for anti-cancer activity. Cells are grown in 96 well plates and exposed to the test compound for 48 hours. Compounds are tested at a single concentration, which is 10^-5 M for most compounds. The reported endpoint is percent growth (GI% or GIPRCNT), where numbers from 0 - 100% represent growth inhibition, and numbers from -100% - 0 represent cell death. For example, a value of 40 represents 60% growth inhibition. A value of 0 means no net growth occurred over the course of the experiment. A value of -40 indicates 40% of cells at the beginning of the experiment died by the end of the experiment. A value of -100 means all cells are dead at the end of the experiment.
# NCI-60 Human Tumor Cell Lines Screen was performed using the standard one-dose NCI protocol, which is described in more detail at https://dtp.cancer.gov/discovery_development/nci-60/default.htm.
# Compounds with GIPRCNT values below 10 were considered active. Activity score was based on GIPRCNT using the following formula: […]
# Score is 0 for GIPRCNT values of 100 or above, 50 for GIPRCNT values of 0, and 100 for GIPRCNT values of -100.
row,Compound,growth
1,CCOc1ccccc1-n1c(CN2CCN(C(=O)COc3ccc(CNCCCCCCN4C5CCCC4CC(OC(=O)Nc4cc(C)ccc4OC)C5)cc3)CC2)nc2ccccc2c1=O (stereo not given),-98.7% (active)
2,COc1nc2c(c(=O)n1C)CN(c1ccccc1)C(=O)CN2C,62.5% [100 µM] (inactive)
3,NS(=O)(=O)c1cnccc1Sc1ccncc1S(N)(=O)=O,95.6% (inactive)
4,Cn1c(I)c(C#C[Si](C)(C)C)c(=O)n(C(=O)c2ccccc2)c1=O,101% (inactive)
5,C[C@H]1[C@H]2[C@H]3CC[C@@H]4[C@@]5(C)C/C(=C/c6cccnc6)C(=O)C(C)(C)[C@@H]5CC[C@@]4(C)[C@]3(C)CC[C@]23CO[C@]1(C)[C@@H](C(=O)/C=C\c1cccnc1)C3,58.9% (inactive)
6,O=C(NCCCNc1cc(-c2cn(-c3ccccc3)nc2-c2cccc(O)c2)ccn1)c1ccccc1,37.7% (inactive)
7,CCN(CC)CCCC(C)Nc1c2ccc(Cl)cc2nc2ccc(O)cc12 (stereo not given),58.1% (inactive)
8,O=Cc1c[nH]c2ccc(-c3csc4ccccc34)cc12,49.4% (inactive)
9,Cn1cc2c(c1)-c1nc(Nc3ccccc3)ncc1CC2,77.6% (inactive)
10,CC(=O)OC[C@H]1OC(Sc2sc(C(=O)c3ccc(Br)cc3)c(N)c2-c2nc3ccccc3s2)[C@H](OC(C)=O)[C@@H](OC(C)=O)[C@@H]1OC(C)=O (stereo not given in full),96.6% (inactive)
11,CC1(C)OC2C(CO[Si](C)(C)C(C)(C)C)OC(n3c(I)c(C#C[Si](C)(C)C)c(=O)[nH]c3=O)C2O1 (stereo not given),111% (inactive)
12,Cc1ccc(Nc2ccc(Nc3ccc(C)cc3)c3c2C(=O)c2cccc(O)c2C3=O)cc1,87.5% (inactive)
13,Cn1c(-c2c(N)n(Cc3ccc(C(F)(F)F)cc3)c3nc(C#N)c(C#N)nc23)nc2ccccc21,-4.02% (active)
14,COc1ccc2c(c1)O/C(=C/c1ccc(OCC(=O)c3ccccc3)cc1)C2=O,125% (inactive)
15,C[n+]1cccc(CC(=O)NO)c1,90.9% (inactive)
16,COc1cc(C2CC(c3cc(OC)c(OCCCOc4ccc(-n5c(/C=C/c6ccccc6)nc6ccccc6c5=O)cc4)c(OC)c3)=NO2)cc(OC)c1OC (stereo not given),114% (inactive)
17,COc1ccc(C(=O)Nn2c(NCC(=O)N3c4ccccc4Sc4ccccc43)nnc2-c2ccc(O)cc2)cc1,105% (inactive)
18,CCCCNC(=O)Oc1ccc2c(=O)c3sc4c(=O)c5ccccc5c(=O)c4c3c(=O)c2c1,-93.9% (active)
19,COc1cc(/C=C2\C(=O)ON=C2C)cc(OC)c1OC,98.9% (inactive)
20,CCCCN(CCCC)CC(C)(C)C(O)c1ccc(OC)c2ccccc12 (stereo not given),79.1% (inactive)

row,Compound,growth
1,CC/C=C\C[C@H](O)C/C=C1/C(=O)C=C[C@@H]1C/C=C\CCCC(=O)OC,35.9% (inactive)
2,COc1cc(C2NC(=O)c3ccccc3N2)ccc1OCCCCCOc1c(OC)cc(C2=NOC(c3cc(OC)c(OC)c(OC)c3)C2)cc1OC (stereo not given),93.8% (inactive)
3,NC(=S)N/N=C/Cc1ccccc1,111% (inactive)
4,COc1ccc(C(=O)/C=C/c2c(C(F)(F)F)nc3sccn23)cc1OC,9.87% (active)
5,CN(C)c1ccc(-c2ccc3[nH]c(=O)nc(-c4ccccc4)c3c2)cn1,63.5% (inactive)
6,Cc1ccc(CCC(=O)Nc2ncc(Cc3cc(Cl)ccc3Cl)s2)o1,33.1% (inactive)
7,N/C(=N/N=C/c1ccccc1)N/N=C\c1ccccc1,72.4% (inactive)
8,CC/C=C\C/C=C\C[C@H](O)C/C=C1/C(=O)C=C[C@@H]1C/C=C\CCCC(=O)O,109% (inactive)
9,COc1cc(C2CC(=O)Nc3c2c(C)nn3-c2nc3ccccc3[nH]2)cc2c1OCC(=O)N2 (stereo not given),28.6% (inactive)
10,CC1CC2Oc3ccc(Cl)cc3C(=O)N2O1 (stereo not given),100% (inactive)
11,NS(=O)(=O)c1ccc(-n2nc(C(=O)N/N=C\c3ccc(F)cc3)cc2-c2ccc(Cl)cc2)cc1,93.5% (inactive)
12,Cc1ccc(NS(=O)(=O)c2ccc3c(c2)C2OCCC2C(c2ccc(C(=O)C(C)C)cc2)N3)cc1C (stereo not given),59.3% (inactive)
13,COc1ccc2c(c1)[nH]c(=O)c1c3cccnc3cn21,11.9% (inactive)
14,Nc1ccc2c(c1)c(N)nn2C(=O)Nc1ccc(Cc2ccccc2)cc1,107% (inactive)
15,O=c1[nH]ccc2nc(N3CCC(O)CC3)nc(Nc3ccc(N4CCOCC4)cc3)c12,14.9% (inactive)
16,CC(=O)c1ccc(NCC(=O)Nc2ccccn2)cc1,97% (inactive)
17,CCOC(CN=Cc1cc(C)c2[nH]c3ccccc3c2c1C)OCC,111% (inactive)
18,C[n+]1cc2cc(C(N)=O)[nH]c3c(=N)c(Cl)c(N)c1c23,60% (inactive)
19,C[n+]1cc2c3c(ccc2c2ccc4cc5c(cc4c21)OCO5)OCO3,-99.5% (active)
20,CCN(CC)CCCCCCNc1cc(OC)c(Cl)c2cccnc12,92.5% (inactive)
